Screening data: PubChem, National Center for Advancing Translational Sciences (NCATS)
HCMV antiviral = inhibitors of human cytomegalovirus. activity change, negative = inhibition, % at 57.5 µM. actives 4.5% (n = 410,000). AID 1259415. HFF cells, HCMV-luciferase reporter, 72 h; active compounds read low; in the data active = activity change below about -60%; inconclusive = no clear call, values can overlap the other calls; inactive = above about -39%
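Human foreskin fibroblasts infected with luciferase-reporter HCMV at MOI 1 PFU/cell, compounds at two doses. Luciferase measured 72 h post infection; normalized to buffer-only basal and Salinomycin (10uM) controls.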
LASV entry inh = Lassa virus entry inhibition. actives 1.2% (n = 300,000). Lassa virus pseudotype entry inhibition, cell reporter. Potency, µM (top dose mostly 37.9 µM), inactives show at the top dose activity change, negative = inhibition, hits mostly inhibitors; calls by dose curve; tested in HEK293 cells; note: potency is the fitted concentration of half-maximal effect; nearly all actives have a fitted effect of over 50% in size
MARV entry inh = Marburg virus entry inhibition. Marburg virus pseudotyped entry inhibition, cell reporter. Potency, µM (doses to about 37.8 µM), inactives show at the top dose activity change, negative = inhibition, usual class: inhibitors. actives 1.8% (n = 300,000). AID 540276; calls by dose curve; tested in HEK293 cells; note: potency is the fitted concentration of half-maximal effect
FMDV inh = antivirals against foot and mouth disease virus | Potency, µM (titrated, usually from 57.9 µM), inactives show at the highest dose activity change, negative = inhibition, most hits filed as inhibitors | actives 1.2% (n = 410,000) | FMDV antiviral cell-based qHTS; calls by dose curve; tested in HEK293T cells; note: read-out not given here; potency is the fitted concentration of half-maximal effect; nearly all actives have a fitted effect of over 45% in size
HCV inh = blocks hepatitis C virus | Huh7.5.1 HCVcc-Cre infection, luciferase reporter, 44 h | actives 3.4% (n = 340,000) | AID 651820 | Potency, µM (highest dose often 41.8 µM), for the others: at the highest dose activity change, negative = inhibition, most hits filed as inhibitors; active = well fitted inhibition curve with a large enough effect; inconclusive = small, poorly fitted or top-dose-only effect, or another doubt; inactive = no such curve, though single readings can be large or run the other way; note: potency is the fitted concentration of half-maximal effect
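Reporter virus HCVcc-Cre (~0.5 moi) infects cells exposed to compound; seeding density 1,000 cells/well with 4 h settling beforehand. Luminescence, 15 sec read, taken 44 h post-infection following a 15 min RT substrate incubation.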
An asterisk follows results filed as active; ? = inconclusive; . = no result shown; ! = repeats disagree; [ ] = dose if it differs, or a comment. This is a sample that favours compounds with a hit; in the whole collection about 7.9% have one here. % is set by controls: 0 for no effect and ±100 for the full control effect.

SMILES	HCMV antiviral	LASV entry inh	MARV entry inh	FMDV inh	HCV inh
CCCCc1ccc(NC(=O)C(=O)NCCN2CCN(Cc3ccc([N+](=O)[O-])cc3)CC2)cc1	-60*	.	.	?	?
O=C(O)c1ccc(N/N=C/c2cccc(C(F)(F)F)c2)cc1	62	.	.	39%	4%
O=C(CCCCn1c(=O)c2ccccc2n(Cc2ccc(Cl)cc2)c1=O)NCc1ccco1	42	?	?	?	13µM*!
O=C(Nc1cccc(/C=C/c2ccccn2)c1)c1cc(Cl)ccn1	68	.	24%[46.1 µM]	19%	5µM*
Cc1ccc(C)c(CN2CCC3(CCC(CNC(=O)c4ccnn4C)O3)CC2)c1 (stereo not given)	.	.	.	2%	.
O=C1CC2(CCN(C(=O)c3ccc(Cl)cc3)CC2)Oc2ccccc21	-20	-18%	-9%[46.1 µM]	-25%	11%
NC[C@@H]1O[C@H](c2ccccc2)Cc2c1ccc(O)c2O	.	-11%	-6%	-15%	.
CCN(CC)c1ccc(S(=O)(=O)N2CCOCC2)cc1NC(=O)CN1CCc2ccccc2C1	-70*	?	?	?	?
COc1ccc(CCn2c(=O)c3cccnc3n(CC(=O)Nc3c(C)cc(C)cc3C)c2=O)cc1OC	3	.	-3%[46.1 µM]	-18%	.
CCn1c(C(=O)N2CCC(C(=O)NCc3ccc(OC)cc3)CC2)cc2sccc21	.	?	-5%[46.1 µM]	-18%	-29%
COc1ccc(S[C@]2(C(=O)N3CCCC3)CC(=O)N(c3ccc(C#N)cc3)[C@@H]2c2ccc(OC)cc2)cc1	-25	.	.	.	.
COc1cc(/C=N/NC(=O)c2sc(N)c(C#N)c2C)ccc1O	-34	-7%	4.5µM*	-18%	-11%
O=C(C1CCC1)N1CCN(c2ccnc3cc(Cl)ccc23)CC1	-87*	.	.	-25%	?
NC(=O)c1ccc(CSc2nc3ccccc3s2)cc1	76	?	?	8%	4%
O=C(Nc1cccc(-c2nc3ccccc3o2)c1)c1ccc(N2C(=O)C3C4C=CC(C4)C3C2=O)cc1 (stereo not given)	-26	?	?	32µM*	?
Cc1ccc(C(=O)NC(=C(Cl)Cl)S(=O)(=O)c2ccccc2)cc1	-70*	?	?	?	11µM*
CC(=O)c1ccc(OCC(=O)NC(=O)NC2CCCC2)cc1	-38	.	.	?	.
Cc1c(C=O)c(C=O)c(C)n1Cc1ccccc1	-81*	?	?	?	?
Cc1ccc(-c2c(C)n3c4c(=O)n(C)c(=O)n(C)c4nc3n2CCO)cc1	?	?	.	18µM*	.
COc1ccc(NS(=O)(=O)c2cc(NC(=O)c3ccc(Cl)cc3)ccc2N2CCOCC2)cc1	?	?	1.1µM*	67%	7.9µM*
CCCC(=O)N1c2nc(-c3ccco3)nn2C2(CCCCC2)[C@@H]2CCCC[C@@H]21	?	-6%[46.1 µM]	?	-21%	.
COc1cc(/C=C2\CC/C(=C\c3cc(OC)c(OC)c(OC)c3)C2=O)cc(OC)c1OC	-6	-22%	?	?	13µM*
O=C(Nc1ccccc1)N1CC(=O)N2[C@@H](CO)[C@H](c3ccc(Br)cc3)[C@@H]2C1	-6	.	.	.	.
CCOc1ccccc1CNC(=O)C1CCN(S(=O)(=O)c2c(C)noc2/C=C/c2ccccc2F)CC1	23	8%[46.1 µM]	.	-9%	.
COC(=O)c1ccc(COc2ccc(-c3nnn(CC(N)=O)n3)cc2)cc1	-14	-16%[46.1 µM]	-3%[46.1 µM]	23%	8%
SMILES	HCMV antiviral	LASV entry inh	MARV entry inh	FMDV inh	HCV inh
C[N+](C)(C)CC1CCCc2ccccc2C1=O (stereo not given)	?	?	?	?	11µM*
Cc1cc(Nc2cccc(C(F)(F)F)c2)nc2ccc(NC(=O)c3cncc(Br)c3)cc12	?	-19%[46.1 µM]	.	32µM*	.
CCOc1ccc(-c2cc(C)[n+](CCO)c(-c3ccc(OCC)cc3)c2)cc1	-77*	?	?	-27%	-24%
COc1ccccc1N/N=C/c1ccc2c(c1)OCO2	-71*	20%	-16%	41%	2%
COc1ccc(C(=O)Nc2cccc(-c3nnc(-c4ccco4)o3)c2)cc1	-17	-17%	?	35µM*	13µM*
CCOc1ccc(/C=C/C(=O)Nc2cccc(C(C)=O)c2)cc1	39	0%	-25%	-23%	13µM*
Cc1ccc(C)c(C(=O)CSc2n[nH]c(-c3ccncc3)n2)c1	-33	-2%	-8%	-7%	-9%
Cc1ccc(C2=CC(=O)N(CCN)C2)cc1	32	.	.	.	.
O=C1NC(=S)NC(=O)C1=Cc1cccn1-c1ccc(O)cc1	-99*	.	.	20µM*	?
O=[N+]([O-])c1cc(-c2nnc(N3CCOCC3)c3ccccc23)ccc1N1CCOCC1	-36	.	.	?	?
Cc1ccc(Nc2nnc(SCC(=O)Nc3cccc(S(=O)(=O)N4CCCCC4)c3)s2)cc1	?	?	?	-29%	?
CCn1c(SCC(=O)N2CCN(c3ccccc3)CC2)nnc1-c1c[nH]c2ccccc12	-75*	.	.	?	8.9µM*
CN(CC(=O)NCc1ccccc1Cl)S(=O)(=O)c1ccc2c(c1)c(=O)n(C)c(=O)n2C	-13	1%[46.1 µM]	18%[46.1 µM]	7%	.
CCN(CC)S(=O)(=O)c1cccc(NC(=O)/C=C/c2cccc([N+](=O)[O-])c2)c1	-85*	?	?	18µM*	6.3µM*
O=C1CCC[C@H]2[C@@H](Cc3ccccc3)[C@H](NCc3cccs3)CC[C@]23CCCN13	20	.	.	.	.
COC(=O)C(/C=C/c1ccccc1)(c1cn(C)c2ccccc12)C(Nc1ccccc1)c1ccccc1 (stereo not given)	28	.	.	.	.
O=C(NCc1cccnc1)c1ccc(Cn2cc(C(F)(F)F)ccc2=O)cc1	-16	-26%[46.1 µM]	-3%[46.1 µM]	-22%	-19%
CCN(CC)S(=O)(=O)c1cccc(NC(=O)c2cccc(S(=O)(=O)N3CCCC3)c2)c1	-9	?	?	?	?
CCN1CCN(CCCNC(=O)c2cc3c(s2)-c2ccccc2OC3)CC1	-108*!	.	?	9%	7.1µM*
CCN(CC)S(=O)(=O)c1cccc(NC(=O)Nc2cccc(C(F)(F)F)c2)c1	.	16µM*	15µM*	18µM*	2µM*
Cc1cc(C)c(NC(=O)CSc2nnnn2-c2cccnc2)c(C)c1	-33	-2%[46.1 µM]	-2%[46.1 µM]	-7%	19%
CC1(C)NC(=S)NC1=S	-100*	13%	3%	-21%	10%
Cc1onc(C(=O)NN)c1C(=O)Nc1ncc(C(F)(F)F)cc1Cl	-22	22%[46.1 µM]	-22%[46.1 µM]	5%	2%
C[C@@H]1[C@@H](c2ccccc2)Nc2ccc(Br)cc2[C@H]1NC(=O)OCc1ccccc1	-34	.	.	.	.
